ssDAF-12 act: S. stercoralis DAF-12 activation, primary screen. HEK293 ssDAF-12/GRIP1 lit1-tk-luc reporter, luminescence; % of 3 µM dafachronic acid response. activation, % at 6.8 µM. 1% of 370,000 active;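 active means activation above the mean over all tested compounds plus 3 SD, cut at about 0.9% in these data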;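 further: 0% = DMSO-only wells and 100% = 3 µM delta7-dafachronic acid wells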
hgDAF12 agonist: agonists of H. glycines DAF-12 nuclear receptor | 1.8% of 370,000 active | AID 687014 | HEK293 GAL4-hgDAF12 UAS-luciferase reporter, agonist luminescence; normalized to butyrate control | activation, % at 6.8 µM;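 active means activation above a cutoff set at the mean of all screened compounds plus 3 SD, cut at about 10% in these data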;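 further: 0% = DMSO wells and 100% = sodium butyrate wells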
SMARCA2 act: increases SMARCA2 function in MMTV reporter cells; MG213 cells, MMTV-luciferase reporter, dexamethasone, overnight; activation, % at 9.1 µM; 1% of 370,000 active; in the data active means activation above about 7.8%;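 further: 0% = vehicle wells and 100% = reference activator wells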
DAX1 inh-1: DAX1 (NR0B1) inhibition, primary screen; HEK293T StAR-luciferase reporter, SF-1/DAX-1 repression relief; inhibition, % at 6.8 µM; 1.1% of 370,000 active; AID 652010;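 active means inhibition above the mean over all tested compounds plus 3 SD, cut at about 3.6% in these data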;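 further: 0% = DAX-1 cells with DMSO and 100% = cells lacking DAX-1 with DMSO; higher inhibition means more luminescence from relief of DAX-1 repression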
DAX1 inh-2: inhibitors of human orphan nuclear receptor DAX1 (NR0B1); HEK293 Gal4-DAX1 luciferase reporter, luminescence; 0.99% of 340,000 active; inhibition, % at 6.75 µM; P51843;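 active means inhibition above the mean over all tested compounds plus 3 SD, cut at about 4.2% in these data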;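 further: 0% = DAX1-transfected cells with DMSO and 100% = empty-vector control cells with DMSO; inhibition shows as a rise in luminescence from relieved DAX1 repression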
Target sequence (P51843 207-470 limits assumed): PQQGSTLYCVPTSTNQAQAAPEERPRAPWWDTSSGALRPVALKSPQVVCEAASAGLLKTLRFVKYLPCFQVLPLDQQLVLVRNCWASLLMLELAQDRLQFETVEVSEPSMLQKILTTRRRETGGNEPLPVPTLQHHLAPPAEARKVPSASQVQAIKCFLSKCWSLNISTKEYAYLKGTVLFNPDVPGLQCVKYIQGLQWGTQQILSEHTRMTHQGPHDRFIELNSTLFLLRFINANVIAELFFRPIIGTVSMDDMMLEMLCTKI
hcDAF12 agonist: H. contortus DAF-12 activation, primary screen | HEK293 hcDAF-12 lit1-tk-luc reporter, luminescence; 0% DMSO, 100% Δ7-dafachronic acid | activation, % at 6.8 µM | 1.4% of 370,000 active | AID 652067;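 active means activation above the mean of all tested compounds plus 3 SD, cut at about 5.5% in these data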;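 further: 100% = response to 3 µM Δ7-dafachronic acid high control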
An asterisk follows results filed as active; . = no result given. Rows were chosen to be rich in hits. Some 4.8% of all compounds tested hit in one or more screens of this group.

SMILES | ssDAF-12 act | hgDAF12 agonist | SMARCA2 act | DAX1 inh-1 | DAX1 inh-2 | hcDAF12 agonist
COc1ccc(/C=C/c2cc(=O)c3cc(Cl)ccc3o2)cc1 | -1.6 | 0.0 | 2.9 | -0.4 | -1.7 | 5.3
CC(O)Cc1cn(CC(=O)N2CCNCC2)nn1 (centres undefined) | -1.3 | 1.3 | -0.7 | 0.3 | 0.9 | -0.9
COc1ccc(Nc2nc(-c3ccccc3)nc3ccccc23)c(OC)c1 | -0.6 | -0.1 | 0.2 | -0.6 | 0.0 | -0.6
Cc1c(Cl)cccc1S(=O)(=O)Nc1ccnn1C | -1.4 | 1.9 | -0.9 | 0.2 | 4.3* | -1.2
N/C(CS(=O)(=O)c1ccccn1)=N\OC(=O)c1ccc(Cl)cc1 | -0.2 | 3.3 | 0.3 | -0.2 | 1.4 | 3.8
O=C(CNS(=O)(=O)c1c(Cl)cccc1Cl)N1CCCCCC1 | 1.0* | 6.8 | 3.0 | 1.0 | 3.0 | 2.3
CC(=Nc1ccc(O)cc1)c1sc2ccccc2c1O | 0.4 | 11.6* | 1.3 | 0.1 | 1.1 | 5.2
COc1cccc(-c2cc(N3C(=O)Nc4ccccc4N3O)n[nH]2)c1 | 0.1 | -0.6 | -1.1 | -0.6 | 4.8* | -0.4
O=C(Nc1cccc(F)c1)c1ccc2ncsc2c1 | . | . | . | . | 3.0 | .
CN(C)c1ccc(C(C(=O)NCc2ccccc2)N(Cc2cccnc2)C(=O)c2snc(C(N)=O)c2N)cc1 (centres undefined) | -0.7 | -3.6 | 1.8 | -1.0 | -2.8 | -2.5
COc1ccc(C(O)c2nccn2C)cc1 (centres undefined) | -1.2 | 0.5 | -3.6 | 0.6 | 0.4 | -1.5
COc1ccc(NC(=O)CN(c2ccc(Cl)cc2)S(C)(=O)=O)cc1OC | -1.1 | 0.8 | -1.2 | -0.2 | 0.3 | -1.4
COc1cc(C(=O)NNC(=O)C2CC=CCC2C(=O)O)cc(OC)c1OC (centres undefined) | 1.9* | -3.7 | 0.1 | 0.6 | 0.4 | 0.3
O=C(c1ccccc1)c1nn(-c2ccc(Cl)cc2)cc1C(=O)c1cc2ccccc2oc1=O | 1.1* | -0.6 | -3.9 | 0.8 | 0.8 | 3.6
COc1cc(COCC(O)CN2C(C)CCCC2C)cc(OC)c1OC (centres undefined) | -1.7 | 1.2 | -4.2 | 0.0 | 4.6* | 2.4
S=C(NN=C(C1CC1)C1CC1)Nc1ccccc1 | -0.7 | 10.3 | 1.4 | 0.6 | 6.8* | -0.9
CCN(CC(=O)Nc1ccc2c(c1)OCCO2)C(=O)c1cc(Cl)nc2ccccc12 | -1.0 | 8.2 | -1.9 | -1.5 | -0.2 | 0.3
Fc1cc(Cl)c(OCc2noc(-c3ccsc3)n2)c(Cl)c1 | -0.8 | 0.5 | 2.4 | 0.1 | 2.3 | -1.5
CCOC(=O)c1c(C)[nH]c(C(C)=NNC(=O)c2cccs2)c1C | -0.9 | 12.3* | 4.6 | 4.0* | 1.4 | 0.9
CCCCOC(=O)Nc1ccc(C(C)C)cc1 | 0.2 | 5.5 | 1.8 | 2.3 | 0.0 | 2.1
Cc1nc(Nc2ccccc2)c2oc3ccc(Cl)cc3c2n1 | -0.8 | 3.9 | 1.1 | 0.3 | -0.1 | -0.1
COc1ccc(C(=O)NNC(=O)CSc2ccccc2)cc1 | -1.7 | -2.3 | 3.0 | 1.1 | 4.5* | -0.1
COc1ccc(N2C(=O)[C@H]3[C@@H](C2=O)C2c4ccccc4C=NN2[C@H]3C(=O)C(C)(C)C)cc1 (some centres undefined) | -1.6 | 0.0 | -2.9 | -0.2 | 5.6* | -1.2
Cc1cc(C)c(C(=O)CSc2nnc(N)s2)cc1C | -1.8 | 2.1 | -2.9 | 0.6 | -0.9 | -0.2
Cc1ccc(S(=O)(=O)/N=C(/c2ccc(F)cc2)N2CCOCC2)cc1 | -1.0 | 1.2 | -2.2 | -0.5 | 1.1 | 0.2
SMILES | ssDAF-12 act | hgDAF12 agonist | SMARCA2 act | DAX1 inh-1 | DAX1 inh-2 | hcDAF12 agonist
CCc1ccc(C(=O)NC2CCCCC2)s1 | 0.8 | 11.2* | 3.4 | 3.2 | 0.7 | 3.1
c1ccc(OCCOc2ncnc3ccccc23)cc1 | -0.7 | 11.1* | 5.5 | 1.4 | 0.3 | 0.5
COc1ccc(-n2cnc3sc(-c4ccccc4)cc3c2=O)cc1 | -0.3 | 8.4 | 2.7 | 2.9 | 5.0* | 3.6
CCCNC(=O)CCn1nc(-c2ccc(C)cc2)c2ccccc2c1=O | -1.2 | -0.4 | 1.0 | -0.2 | -0.4 | -2.0
NC(=S)c1ccc(OCCCc2ccccc2)cc1 | -0.7 | 11.7* | 5.8 | 1.2 | 3.2 | 1.6
CC(=O)N(/C=C1\SC(=S)N(c2ccccc2)C1=O)c1ccccc1 | 1.9* | -1.5 | 2.1 | 0.1 | 0.0 | -0.4
CCC1=C(c2ccc(OC)cc2)CCC(C(=O)O)C1C (centres undefined) | 60.6* | -0.2 | 4.8 | -0.1 | 0.1 | -0.9
O=C(COC(=O)CCCN1C(=O)c2cccc3cccc(c23)C1=O)Nc1cccc(C(F)(F)F)c1 | -1.9 | -1.6 | -2.1 | 0.0 | 1.1 | -2.0
O=C(/C=C/c1cccc(F)c1)OCC(=O)N1CCCc2ccccc21 | -1.0 | 2.5 | 0.1 | 1.8 | -0.4 | 0.6
CC(C)(C)C(=O)Nc1ccc(N=Nc2ccccc2)cc1 | -3.5 | -12.8 | -7.3 | -3.4 | -3.4 | -5.1
C/C(N)=C(/C#N)C(=O)CSc1nn(-c2ccc(Cl)cc2)c(=S)s1 | -1.4 | 10.5* | 1.4 | 1.7 | 2.2 | 0.0
OC(COCc1ccccc1)COCc1ccccc1 | -1.2 | -0.6 | -2.8 | 1.2 | -1.4 | -0.7
CCN(CC)C(=O)C(Sc1nnnn1-c1ccc(O)cc1)c1ccccc1 (centres undefined) | -1.2 | 0.6 | -1.7 | -0.2 | -0.2 | -2.4
O=C(NCC(O)c1ccccc1)c1ccccc1 (centres undefined) | -0.3 | 7.0 | 3.3 | 2.5 | 4.3* | 2.2
CN(C)C(CNC(=O)CCc1nc2ccccc2s1)c1ccccc1 (centres undefined) | -0.5 | -1.7 | -3.0 | -0.1 | 5.5* | -1.6
O=C(O)CCCc1nc2ccccc2s1 | -1.0 | 1.6 | 1.0 | 0.5 | -0.3 | -2.4
CC(=O)Nc1ccc(C(=O)Nc2ccc(S(=O)(=O)N3CCOCC3)cc2)cc1 | -0.9 | -1.1 | 1.1 | -0.5 | 1.1 | -0.4
CCN(CC)S(=O)(=O)c1ccc(-c2nnc(SCC(=O)Nc3cc(OC)cc(OC)c3)o2)cc1 | -1.6 | 10.9* | -1.0 | -0.5 | 3.1 | -0.7
CCC(C)N1CC23C=CC(O2)C(C(=O)OC)C3C1=O (centres undefined) | -1.5 | 3.5 | -1.2 | -0.1 | 6.7* | 1.3
Cc1nnc(NC(=O)COc2ccc3c(C)cc(=O)oc3c2)s1 | -0.7 | -0.5 | 1.3 | 0.6 | -0.7 | 1.8
Cc1ccc(Sc2cnc3ccccc3n2)cc1 | -0.6 | 6.5 | 3.6 | 0.4 | 1.5 | 3.3
O=C(C1CC(=O)N(c2ccc3c(c2)OCCO3)C1)N1CCN(Cc2ccccc2F)CC1 (centres undefined) | -1.3 | -2.4 | 5.6 | -1.4 | -0.4 | -1.2
O=C(CSc1nnc(COc2cccc3cccnc23)o1)c1ccc(F)cc1 | -1.6 | -0.7 | -5.1 | -1.0 | -1.3 | -1.0
Cc1ccc(/C(N)=N/OC(=O)c2ccc(F)cc2)cc1 | -1.0 | 8.1 | 7.8* | 1.1 | 1.7 | 3.6
